Test results: the supplement of paper PMC10849652
About 7,900 targets were measured; listed, in parts, are those with a hit and a random draw of the rest. About 0.6% of all pairs of compound and target were hits.

What was measured:
Test in all cases: log2 fold change, soluble protein after heating vs DMSO (PISA); higher = thermal stabilisation; K562 cells, 10 uM, 30 min; active = over 0.2 and 3.5 SD of the protein, either way, in both replicates (recomputed)
[1] = compound: COC1=CC=C(C=C1)CN2C=CC3=C2C=C(C=C3)C(=O)NO
Method in brief: (§1)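 Values are thermal stability changes relative to control samples and are taken from duplicates. They are stated as log2 fold changes. Before quantification by TMTpro 16plex LC-MS/MS with equalised channel sums, K562 cells at 2×10^6 cells/mL were treated with 10 μM compound for 30 min, heated in aliquots for 3 min across 48°C-58°C, pooled, extracted in PBS with 0.5% NP-40 at 4°C, and centrifuged at 21,000xg for 90 min to give the soluble supernatant.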

filanesib = compound: CON(C)C(=O)N1N=C(c2cc(F)ccc2F)S[C@@]1(CCCN)c1ccccc1 [filanesib]
Method in brief: as §1

zotarolimus = compound: CO[C@H]1C[C@@H]2CC[C@@H](C)[C@@](O)(O2)C(=O)C(=O)N2CCCC[C@H]2C(=O)O[C@H]([C@H](C)C[C@@H]2CC[C@H](n3cnnn3)[C@H](OC)C2)CC(=O)[C@H](C)/C=C(\C)[C@@H](O)[C@@H](OC)C(=O)[C@H](C)C[C@H](C)/C=C/C=C/C=C/1C [zotarolimus]
Method in brief: as §1

idasanutlin = compound: COc1cc(C(=O)O)ccc1NC(=O)[C@@H]1N[C@@H](CC(C)(C)C)[C@](C#N)(c2ccc(Cl)cc2F)[C@H]1c1cccc(Cl)c1F [idasanutlin]
Method in brief: as §1

alisertib = compound: COc1cc(Nc2ncc3c(n2)-c2ccc(Cl)cc2C(c2c(F)cccc2OC)=NC3)ccc1C(=O)O [alisertib]
Method in brief: as §1

[2] = compound: COc1cc2nc(-c3cc(F)ccc3O)nc(N[C@@H]3CNC[C@H]3C(C)(C)O)c2cc1OC
Method in brief: as §1

gefitinib = compound: COc1cc2ncnc(Nc3ccc(F)c(Cl)c3)c2cc1OCCCN1CCOCC1 [gefitinib]
Method in brief: as §1

[3] = compound: COc1cccc2cc(-c3nc([C@H]4CC[C@H](C(=O)O)CC4)n4ncnc(N)c34)[nH]c12
Method in brief: as §1

lapatinib = compound: CS(=O)(=O)CCNCc1ccc(-c2ccc3ncnc(Nc4ccc(OCc5cccc(F)c5)c(Cl)c4)c3c2)o1 [lapatinib]
Method in brief: as §1

pictilisib = compound: CS(=O)(=O)N1CCN(Cc2cc3nc(-c4cccc5[nH]ncc45)nc(N4CCOCC4)c3s2)CC1 [pictilisib]
Method in brief: as §1

Measured: log2 fold change

RBM6 (UniProt P78332)
UniProt P78332, sequence (P78332 whole entry, looked up): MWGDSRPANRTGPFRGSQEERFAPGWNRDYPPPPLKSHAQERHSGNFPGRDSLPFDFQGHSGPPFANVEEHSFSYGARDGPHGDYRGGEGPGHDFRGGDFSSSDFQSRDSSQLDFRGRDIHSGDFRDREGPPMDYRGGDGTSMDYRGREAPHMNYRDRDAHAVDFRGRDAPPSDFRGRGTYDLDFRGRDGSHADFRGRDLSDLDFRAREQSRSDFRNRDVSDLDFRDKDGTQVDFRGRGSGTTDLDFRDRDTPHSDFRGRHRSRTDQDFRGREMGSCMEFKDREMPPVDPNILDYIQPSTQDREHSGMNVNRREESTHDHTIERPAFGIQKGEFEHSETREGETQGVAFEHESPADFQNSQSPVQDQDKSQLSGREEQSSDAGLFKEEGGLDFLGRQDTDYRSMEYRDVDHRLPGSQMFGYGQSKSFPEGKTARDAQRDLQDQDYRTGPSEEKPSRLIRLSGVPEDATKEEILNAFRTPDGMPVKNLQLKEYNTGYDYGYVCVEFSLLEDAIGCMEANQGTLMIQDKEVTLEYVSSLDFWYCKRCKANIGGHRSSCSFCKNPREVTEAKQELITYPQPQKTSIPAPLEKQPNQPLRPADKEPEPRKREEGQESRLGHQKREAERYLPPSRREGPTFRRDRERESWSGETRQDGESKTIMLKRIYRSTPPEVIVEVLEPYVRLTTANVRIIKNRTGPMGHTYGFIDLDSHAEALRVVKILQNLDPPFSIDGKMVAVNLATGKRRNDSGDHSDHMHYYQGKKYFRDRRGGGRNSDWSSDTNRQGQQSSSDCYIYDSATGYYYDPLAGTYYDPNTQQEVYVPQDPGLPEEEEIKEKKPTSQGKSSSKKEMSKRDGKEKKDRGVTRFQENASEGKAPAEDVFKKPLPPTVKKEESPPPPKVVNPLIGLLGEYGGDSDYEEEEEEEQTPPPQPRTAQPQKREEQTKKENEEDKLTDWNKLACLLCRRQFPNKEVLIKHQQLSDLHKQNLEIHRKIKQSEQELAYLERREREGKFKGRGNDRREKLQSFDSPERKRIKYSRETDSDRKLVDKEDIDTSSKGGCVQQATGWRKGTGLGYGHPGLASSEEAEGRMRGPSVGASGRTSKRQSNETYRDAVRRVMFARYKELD
inactive: [1] 0.044 | filanesib -0.067 | zotarolimus 0.064 | idasanutlin 0.101 | alisertib -0.431 | [2] -0.02 | gefitinib -0.007 | [3] 0.005 | lapatinib 0.121 | pictilisib -0.044

RAB33B (UniProt Q9H082)
inactive: [1] -0.104 | filanesib -0.018 | zotarolimus -0.073 | idasanutlin 0.036 | alisertib 0.035 | [2] 0.039 | gefitinib 0.037 | [3] 0.087 | lapatinib 0.046 | pictilisib 0.106

SLC1A5 (UniProt Q15758)
UniProt Q15758, sequence (Q15758 whole entry, looked up): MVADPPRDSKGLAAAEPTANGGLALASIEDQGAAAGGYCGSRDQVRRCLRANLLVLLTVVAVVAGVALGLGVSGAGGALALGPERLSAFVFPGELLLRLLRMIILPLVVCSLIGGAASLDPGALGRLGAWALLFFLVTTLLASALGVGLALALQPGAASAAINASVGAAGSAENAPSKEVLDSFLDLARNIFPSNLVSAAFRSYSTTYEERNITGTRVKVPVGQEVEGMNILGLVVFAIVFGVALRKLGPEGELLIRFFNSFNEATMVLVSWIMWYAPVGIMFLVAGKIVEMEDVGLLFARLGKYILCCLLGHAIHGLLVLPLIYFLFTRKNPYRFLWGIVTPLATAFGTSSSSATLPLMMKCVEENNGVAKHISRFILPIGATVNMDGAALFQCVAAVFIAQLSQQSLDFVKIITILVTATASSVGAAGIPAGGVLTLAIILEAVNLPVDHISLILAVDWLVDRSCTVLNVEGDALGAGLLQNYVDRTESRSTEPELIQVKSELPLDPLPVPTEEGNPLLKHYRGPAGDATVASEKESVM
inactive: [1] -0.048 | filanesib 0.071 | zotarolimus -0.052 | idasanutlin 0.031 | alisertib -0.126 | [2] 0.058 | gefitinib 0.023 | [3] 0.095 | lapatinib -0.01 | pictilisib 0.024

RPS6KA2 isoform 2 (UniProt Q15349)
inactive: [1] -0.023 | filanesib -0.006 | zotarolimus 0.016 | idasanutlin -0.033 | alisertib -0.052 | [2] -0.259 | gefitinib -0.078 | [3] 0.001 | lapatinib -0.011 | pictilisib -0.106

RBM12 (UniProt Q9NTZ6)
inactive: [1] 0.112 | filanesib -0.033 | zotarolimus 0.021 | idasanutlin -0.039 | alisertib 0.023 | [2] -0.014 | gefitinib 0.032 | [3] 0.023 | lapatinib -0.012 | pictilisib -0.019

RDH11 (UniProt Q8TC12)
UniProt Q8TC12, sequence (Q8TC12 whole entry, looked up): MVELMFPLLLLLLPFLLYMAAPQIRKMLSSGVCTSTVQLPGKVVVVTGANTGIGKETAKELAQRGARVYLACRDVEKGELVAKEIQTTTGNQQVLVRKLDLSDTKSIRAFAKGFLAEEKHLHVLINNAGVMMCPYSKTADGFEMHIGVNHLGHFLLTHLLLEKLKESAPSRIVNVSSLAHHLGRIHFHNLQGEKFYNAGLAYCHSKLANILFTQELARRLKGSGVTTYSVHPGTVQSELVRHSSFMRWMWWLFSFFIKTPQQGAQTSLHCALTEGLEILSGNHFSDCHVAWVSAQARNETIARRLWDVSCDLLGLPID
inactive: [1] 0.087 | filanesib -0.046 | zotarolimus 0.093 | idasanutlin 0.032 | alisertib -0.01 | [2] -0.333 | gefitinib 0.071 | [3] 0 | lapatinib 0.03 | pictilisib 0.241

SLBP (UniProt Q14493)
UniProt Q14493, sequence (Q14493 whole entry, looked up): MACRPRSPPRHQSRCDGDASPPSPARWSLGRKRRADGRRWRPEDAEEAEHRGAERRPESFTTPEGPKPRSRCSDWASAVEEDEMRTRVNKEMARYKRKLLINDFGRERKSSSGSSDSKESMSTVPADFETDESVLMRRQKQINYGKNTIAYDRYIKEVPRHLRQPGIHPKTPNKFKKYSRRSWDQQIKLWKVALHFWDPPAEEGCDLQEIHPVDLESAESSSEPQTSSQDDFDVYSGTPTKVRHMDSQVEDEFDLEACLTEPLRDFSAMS
inactive: [1] -0.148 | filanesib -0.035 | zotarolimus 0.112 | idasanutlin 0.224 | alisertib -0.152 | [2] -0.199 | gefitinib 0.034 | [3] 0.077 | lapatinib 0.004 | pictilisib 0.05

RPP25L (UniProt Q8N5L8)
UniProt Q8N5L8, sequence (Q8N5L8 whole entry, looked up): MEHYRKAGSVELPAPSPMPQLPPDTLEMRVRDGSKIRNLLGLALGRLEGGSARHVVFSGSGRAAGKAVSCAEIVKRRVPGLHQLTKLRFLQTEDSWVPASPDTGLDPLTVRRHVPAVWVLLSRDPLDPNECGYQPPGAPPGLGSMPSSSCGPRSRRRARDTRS
inactive: [1] 0.107 | filanesib 0.012 | zotarolimus -0.002 | idasanutlin 0.069 | alisertib -0.093 | [2] -0.12 | gefitinib 0.054 | [3] -0.068 | lapatinib 0.042 | pictilisib -0.052

RCC1 isoform 2 (UniProt P18754)
UniProt P18754, sequence (P18754 whole entry, looked up): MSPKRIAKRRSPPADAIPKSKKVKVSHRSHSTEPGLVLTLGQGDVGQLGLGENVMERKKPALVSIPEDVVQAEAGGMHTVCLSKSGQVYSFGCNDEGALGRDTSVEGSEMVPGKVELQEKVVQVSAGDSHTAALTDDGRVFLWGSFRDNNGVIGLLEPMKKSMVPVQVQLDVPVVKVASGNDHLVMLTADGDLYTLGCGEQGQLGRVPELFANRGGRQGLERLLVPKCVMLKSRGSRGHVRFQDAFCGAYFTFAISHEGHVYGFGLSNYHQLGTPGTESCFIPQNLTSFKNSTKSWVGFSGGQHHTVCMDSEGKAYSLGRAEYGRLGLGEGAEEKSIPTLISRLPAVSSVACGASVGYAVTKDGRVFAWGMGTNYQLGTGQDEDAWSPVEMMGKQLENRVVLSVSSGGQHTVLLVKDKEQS
inactive: [1] 0.106 | filanesib -0.058 | zotarolimus 0.083 | idasanutlin 0 | alisertib 0.022 | [2] -0.038 | gefitinib 0.087 | [3] 0.021 | lapatinib 0 | pictilisib -0.005

SIDT2 isoform 2 (UniProt Q8NBJ9)
UniProt Q8NBJ9, sequence (Q8NBJ9 whole entry, looked up): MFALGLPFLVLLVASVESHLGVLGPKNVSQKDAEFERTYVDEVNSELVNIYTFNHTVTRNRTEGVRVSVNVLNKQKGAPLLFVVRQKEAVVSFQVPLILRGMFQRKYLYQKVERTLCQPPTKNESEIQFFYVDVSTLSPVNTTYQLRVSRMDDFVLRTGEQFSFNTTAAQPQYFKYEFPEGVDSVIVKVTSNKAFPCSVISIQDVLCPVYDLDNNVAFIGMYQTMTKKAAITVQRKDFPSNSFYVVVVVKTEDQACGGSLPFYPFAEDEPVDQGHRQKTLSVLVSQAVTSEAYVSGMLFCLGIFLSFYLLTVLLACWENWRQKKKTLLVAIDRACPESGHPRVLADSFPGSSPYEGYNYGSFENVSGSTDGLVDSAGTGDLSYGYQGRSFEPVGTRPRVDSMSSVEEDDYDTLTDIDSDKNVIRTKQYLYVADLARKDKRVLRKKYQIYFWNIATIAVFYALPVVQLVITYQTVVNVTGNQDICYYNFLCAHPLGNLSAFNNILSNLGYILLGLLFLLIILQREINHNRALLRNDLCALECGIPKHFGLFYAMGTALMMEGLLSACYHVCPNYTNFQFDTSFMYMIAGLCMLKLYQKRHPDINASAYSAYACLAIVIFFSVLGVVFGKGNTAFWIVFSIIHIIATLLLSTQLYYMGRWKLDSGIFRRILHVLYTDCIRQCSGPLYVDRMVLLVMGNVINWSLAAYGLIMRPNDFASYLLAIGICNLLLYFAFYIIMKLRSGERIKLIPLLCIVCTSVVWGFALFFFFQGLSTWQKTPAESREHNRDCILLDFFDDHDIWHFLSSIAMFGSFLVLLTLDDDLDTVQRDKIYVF
inactive: [1] -0.062 | filanesib -0.08 | zotarolimus 0.127 | idasanutlin 0.01 | alisertib 0.082 | [2] -0.065 | gefitinib -0.207 | [3] 0.009 | lapatinib 0.004 | pictilisib 0.044

SLC19A1 (UniProt P41440)
UniProt P41440, sequence (P41440 whole entry, looked up): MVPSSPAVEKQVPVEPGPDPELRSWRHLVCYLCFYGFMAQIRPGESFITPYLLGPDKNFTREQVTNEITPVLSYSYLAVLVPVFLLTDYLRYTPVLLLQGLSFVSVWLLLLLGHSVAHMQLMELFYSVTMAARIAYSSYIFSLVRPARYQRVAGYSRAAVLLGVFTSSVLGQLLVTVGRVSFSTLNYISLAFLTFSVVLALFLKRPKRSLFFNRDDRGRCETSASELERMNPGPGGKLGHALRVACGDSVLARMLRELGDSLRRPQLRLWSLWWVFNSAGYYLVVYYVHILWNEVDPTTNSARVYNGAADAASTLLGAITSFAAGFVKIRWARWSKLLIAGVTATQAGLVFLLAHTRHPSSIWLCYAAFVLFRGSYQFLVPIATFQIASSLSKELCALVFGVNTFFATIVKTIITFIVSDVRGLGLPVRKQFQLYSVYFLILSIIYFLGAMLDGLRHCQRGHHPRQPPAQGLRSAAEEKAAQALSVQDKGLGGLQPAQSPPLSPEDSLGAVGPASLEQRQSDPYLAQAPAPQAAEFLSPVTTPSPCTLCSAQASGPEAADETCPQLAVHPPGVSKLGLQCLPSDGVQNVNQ
inactive: [1] 0.047 | filanesib -0.164 | zotarolimus -0.106 | idasanutlin 0.023 | alisertib -0.034 | [2] 0.003 | gefitinib 0 | [3] 0.086 | lapatinib -0.066 | pictilisib -0.026

RPS3A (UniProt P61247)
inactive: [1] -0.112 | filanesib 0.117 | zotarolimus 0.006 | idasanutlin 0.069 | alisertib -0.052 | [2] -0.009 | gefitinib -0.06 | [3] -0.152 | lapatinib 0.053 | pictilisib -0.078

RSRC1 (UniProt Q96IZ7)
UniProt Q96IZ7, sequence (Q96IZ7 whole entry, looked up): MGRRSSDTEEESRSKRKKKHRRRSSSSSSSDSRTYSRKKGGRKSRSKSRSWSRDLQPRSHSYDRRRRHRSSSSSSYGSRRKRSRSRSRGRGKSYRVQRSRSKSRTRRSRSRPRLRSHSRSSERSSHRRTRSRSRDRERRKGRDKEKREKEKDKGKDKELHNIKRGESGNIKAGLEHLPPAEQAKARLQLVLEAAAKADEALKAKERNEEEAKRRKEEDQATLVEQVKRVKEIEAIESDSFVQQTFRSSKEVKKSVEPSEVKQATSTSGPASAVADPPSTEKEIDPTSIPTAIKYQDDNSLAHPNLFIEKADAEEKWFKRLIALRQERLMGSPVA
inactive: [1] 0.136 | filanesib -0.003 | zotarolimus 0.033 | idasanutlin -0.004 | alisertib -0.084 | [2] -0.024 | gefitinib 0.024 | [3] 0.001 | lapatinib 0.041 | pictilisib 0.101

RDH13 (UniProt Q8NBN7)
UniProt Q8NBN7, sequence (Q8NBN7 whole entry, looked up): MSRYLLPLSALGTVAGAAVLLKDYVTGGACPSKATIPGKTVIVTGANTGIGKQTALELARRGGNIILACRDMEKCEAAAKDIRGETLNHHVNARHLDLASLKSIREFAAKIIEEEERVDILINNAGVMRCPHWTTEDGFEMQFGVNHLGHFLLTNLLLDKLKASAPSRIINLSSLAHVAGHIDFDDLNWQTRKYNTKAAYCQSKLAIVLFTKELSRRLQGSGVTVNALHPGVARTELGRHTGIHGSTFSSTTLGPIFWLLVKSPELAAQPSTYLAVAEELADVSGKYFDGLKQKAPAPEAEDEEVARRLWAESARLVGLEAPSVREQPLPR
inactive: [1] 0.056 | filanesib -0.135 | zotarolimus 0.072 | idasanutlin -0.019 | alisertib -0.005 | [2] -0.064 | gefitinib 0.018 | [3] 0.084 | lapatinib 0 | pictilisib 0.042
